Screening data: PubChem, several laboratories
The full list was thinned out, with hits kept by preference.
ALR inh = blocks human ALR sulfhydryl oxidase activity; purified ALR, DTT oxidation, H2O2 HRP-luminol luminescence; P55789; inhibition, % (no concentration beside the values); 290,000 compounds, 3.8% hits; AID 485317;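 active means mean replicate inhibition above about 79%, with every replicate also reaching it, limit read from the data; inconclusive means only one of the two criteria met; inactive means mean below limit and not every replicate reaching it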
Target sequence (P55789 whole entry, looked up): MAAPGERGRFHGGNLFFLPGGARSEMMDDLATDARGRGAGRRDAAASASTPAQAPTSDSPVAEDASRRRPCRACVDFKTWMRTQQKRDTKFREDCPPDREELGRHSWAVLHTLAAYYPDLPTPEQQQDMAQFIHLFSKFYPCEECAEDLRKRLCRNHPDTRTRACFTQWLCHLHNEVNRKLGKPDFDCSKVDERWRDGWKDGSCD
HDAC3 inh = inhibitors of human histone deacetylase 3. O15379. AID 2718. recombinant HDAC3, fluorogenic peptide/trypsin coupled, fluorescence. 320,000 compounds, 0.15% hits. inhibition, % at 8.3 µM; in the data active means inhibition above about 26%, passing the limit was not always enough; inconclusive means no clear call, values can overlap the other calls
Target sequence (O15379 whole entry, looked up): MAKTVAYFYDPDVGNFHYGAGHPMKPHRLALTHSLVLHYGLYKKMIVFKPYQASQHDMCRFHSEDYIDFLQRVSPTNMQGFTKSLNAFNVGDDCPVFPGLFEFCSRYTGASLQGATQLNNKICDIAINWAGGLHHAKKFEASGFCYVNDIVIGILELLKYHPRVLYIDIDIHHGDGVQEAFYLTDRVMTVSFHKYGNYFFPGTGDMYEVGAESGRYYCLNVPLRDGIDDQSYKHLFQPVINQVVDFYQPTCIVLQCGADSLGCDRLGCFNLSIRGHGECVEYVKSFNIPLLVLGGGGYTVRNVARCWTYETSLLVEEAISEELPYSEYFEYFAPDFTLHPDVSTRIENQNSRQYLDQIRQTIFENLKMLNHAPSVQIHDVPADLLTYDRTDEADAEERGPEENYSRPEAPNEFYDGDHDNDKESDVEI
NPR2 activator = GC-B (human) receptor activation; P20594; HEK293-GC-B cells, CNP EC30, cGMP TR-FRET; 0% at EC30 CNP, 100% saturating CNP; activation, % at 10 µM; 370,000 compounds, 0.11% hits;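 active means activation at 10 µM reaching about 35% in either raw or pattern-adjusted values, limit read from the data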
GC-A act = GC-A (human) enzyme activation; P16066; HEK293 GC-A cells, cGMP TR-FRET, EC30 ANP; 0% at EC30 ANP, 100% saturating ANP; activation, % at 10 µM; 370,000 compounds, 0.14% hits; AID 1671463; in the data active means activation above about 40%
Starred values were filed as active, the others as inactive; ? = inconclusive; . = no result given.

SMILES	ALR inh	HDAC3 inh	NPR2 activator	GC-A act
CSCCCNC(=S)Nc1ccc(N2CCOCC2)cc1N1CCOCC1	95.6*	0.8	0.3	-4.3
CC(=O)Nc1ccc(-c2ccnc3c2CC(C)(C(=O)Nc2ccc(Cl)cc2)O3)cc1 (stereo not given)	.	.	-5.2	-6.0
Cn1ccc(-c2ccccc2)n1	-5.3	-0.3	0.7	2.7
Cc1nnc(SCC(=O)c2c(N)n(C)c(=O)n(C)c2=O)n1Cc1ccccc1	-6.8	3.0	-2.7	3.0
Cn1cc(Cl)c(-c2n[nH]c(=S)n2-c2ccc(F)cc2)n1	87.5*	6.1	3.2	2.3
CN1CCN(Cc2cccc(Oc3ccccc3)c2)CC1	-5.7	-2.2	.	.
COc1cc(/C=N/Nc2ccccc2[N+](=O)[O-])cc(OC)c1O	73.7	0.6	-9.6	-10.4
Cc1cccc(N2CCN(CC(=O)N(C)Cc3ccccc3)CC2C)c1 (stereo not given)	98.4*	4.1	-0.7	0.0
C=CCn1c(N)c(C(=O)OCC)sc1=S	99.1*	7.1	-8.8	-24.1
C(=C\c1ccco1)/c1nc2ccccc2[nH]1	97.9*	2.5	-4.6	5.4
Cc1ccc(SCC(=O)O/N=C(\N)c2ccc([N+](=O)[O-])cc2)cc1	97.9*	5.6	-3.5	-2.8
COc1ccc(C(=O)CSc2[nH]c(=O)cc(C(F)(F)F)c2C#N)cc1	98.5*	1.9	-4.9	-0.3
Cc1c(N=C2N=C(NC(=O)c3ccc(F)cc3)c3ccccc32)c(=O)n(-c2ccccc2)n1C	57.1	-8.0	-4.3	58.0*
O=[N+]([O-])c1cc(Cl)ccc1-c1nc(-c2ccncc2)no1	-23.8	-2.3	-1.5	45.7*
CCOC(=O)C1(C)CCN1C(=O)c1cc2ccccc2s1 (stereo not given)	.	.	-0.2	-1.9
COc1ccc2c(c1)CN1C(=O)N(C3CCCC3)S(=O)(=O)CC21 (stereo not given)	.	.	4.0	-0.2
COc1ccc(NC(=O)C(C)Sc2ccccc2)cc1 (stereo not given)	-6.3	-5.6	-4.5	-2.4
CCc1ccc2c(c1)NC(=O)C2(C)Cc1ccc(C(F)(F)F)nc1 (stereo not given)	.	.	-6.7	-10.4
COc1cc(/C=N/Nc2ccc(Cl)nn2)cc(OC)c1O	94.5*	1.8	-5.6	-1.4
CC12CCC(=O)N1C(C(=O)NNC(=O)COc1ccc(Br)cc1)CS2 (stereo not given)	5.6	-2.4	2.5	0.0
COc1ccc(NC(=O)CSc2nc(-c3ccco3)nc3cc(=O)[nH]n23)cc1Cl	99.1*	1.5	-5.8	-4.2
COc1ccc(-c2nc(NC(=O)CSCCO)sc2C)cc1	98.1*	6.8	-3.6	-1.3
COc1ccc(CCNC(=O)Nc2ccc3nc([C@@H]4O[C@H](CO)[C@@H](O)[C@H](O)[C@H]4O)[nH]c3c2)cc1Br	.	.	-1.2	0.5
CCC(C)c1ccc(NC(=O)COC(=O)c2nc3nccc(C)n3n2)cc1 (stereo not given)	15.2	-1.8	-5.3	-1.3
Cc1nc(-c2cccc(S(=O)(=O)N3CC(C)CC(C)C3)c2)cs1 (stereo not given)	-1.4	-4.4	2.0	2.9
SMILES	ALR inh	HDAC3 inh	NPR2 activator	GC-A act
CC(=O)C1=C(O)C(=O)N(Cc2ccccc2)C1c1ccc(Cl)cc1 (stereo not given)	3.9	-2.7	6.4	-1.6
COc1cc2c(cc1OC)CN(C(=O)c1cccc([N+](=O)[O-])c1)CC2	-16.7	0.0	2.0	1.0
Cn1ncc(Cl)c1C(=O)N1CCN(c2ncccn2)CC1	1.2	-5.8	0.6	1.3
CCOC(=O)N1CCN(CCC(=O)c2ccc(Cl)cc2)CC1	22.2	3.4	-13.7	64.8*
O=C(O)C1Nc2ccc(OC(F)(F)F)cc2C2C=CCC12 (stereo not given)	96.8*	3.6	.	.
O=C(OCC(=O)N1CCN(c2ccccc2)CC1)c1ccccn1	73.7	1.9	.	.
COCCCn1nnnc1SCC(=O)Nc1nc2ccccc2s1	-16.2	-0.8	0.5	3.6
Cc1cccc(-n2c(O)c(/C=N/NC(=O)c3ccccc3Cl)c3ccccc3c2=O)n1	95.6*	?	-2.1	-1.1
CCOc1ccccc1Nc1ccc(C(=O)O)cc1N	10.0	0.2	-2.3	-2.9
CN1CCN(CCCN2c3ccccc3Sc3ccc(S(=O)(=O)N(C)C)cc32)CC1	96.4*	1.2	-14.6	-14.8
CCN(CCCNC(=O)COc1cc(=O)n(C)c2ccccc12)c1ccccc1	98.1*	-6.7	-4.1	-9.6
Cc1ccc(-c2csc(N3CCC(C(N)=O)CC3)n2)cc1	30.9	-2.1	-1.2	2.1
Cc1ccc(NC2(C(N)=O)CCCC2)cc1	.	.	-5.2	-0.2
CCn1c(SCC(=O)Nc2ccccc2OC)nc2ccccc2c1=O	5.9	6.7	1.4	-2.8
Nc1nc2n(n1)C(=O)CC(c1ccccc1)N2 (stereo not given)	5.0	3.0	-1.2	-0.4
O=C(O)CCc1ccc(-c2ccc(F)cc2)n1NC(=O)c1ccco1	12.1	-0.5	-7.3	-0.1
COc1ccc(Nc2cccc3ccccc23)cc1	?	-4.6	-0.6	1.5
CCOc1cc(NC(=O)C(C)C)c(OCC)cc1NC(=O)Nc1ccccc1	.	0.9	-5.3	-3.0
CCN(CC)CCCN(C(=O)c1cccc(C)c1)c1nc(-c2ccc(OC)cc2)cs1	96.3*	4.6	-4.6	-26.4
O=C(O)CCc1ccc(-c2ccc(Cl)cc2)o1	97.4*	0.8	-1.7	45.0*
COc1cc(OC)c2c(c1)OC(c1ccc(OC)c(OC)c1)C(O)C2=O (stereo not given)	.	6.2	-6.8	-2.6
Cc1ccc(S(=O)(=O)N2c3ccc(F)cc3C[C@H]2CSc2ccccc2)cc1	.	.	-4.7	-0.8
CCn1c(N)[n+](CC(=O)Nc2ccc(SC(F)F)cc2)c2ccccc21	88.7*	2.6	-1.8	6.0
Cc1ccc(-c2csc3nc[nH]c(=S)c23)cc1	96.6*	-4.8	-2.2	-1.8
CCN(CC)c1ccc(CNCc2cccs2)cc1	99.0*	-9.1	-4.4	-5.3
SMILES	ALR inh	HDAC3 inh	NPR2 activator	GC-A act
COc1ccc(NCc2ccc(OC)c(Cn3ccnc3)c2)c(OC)c1	98.9*	-3.4	1.9	-0.4
CCCCCCCCN1C(=O)[C@@H](CC(=O)NCc2ccc(OC)c(OC)c2)C[C@@]2(C(=O)OC)C1=C[C@H](C(C)C)O[C@@H]2C1CC1	.	.	5.2	-6.0
Cn1c(N)c(C(=O)NCc2ccccc2)sc1=S	80.5*	1.4	7.8	-1.4
COC(=O)Cc1nnn2c1[C@H](C)[C@@H](OC)c1cccc(Cl)c1-2	.	.	1.4	1.2
N=C(N)SCCc1cccc(CCSC(=N)N)c1	97.9*	-1.8	-5.3	5.9
O=C(CCCSc1nnc(SCCCC(=O)c2ccc(F)cc2)s1)c1ccc(F)cc1	-2.9	-1.7	-6.4	0.3
